Publication PMC4336329 (PLoS ONE, 2015)
The campaign covered roughly 310,000 compounds. About 14,000 (4.5%) showed an effect of 50% or more. The effect is printed as a negative number. This excerpt belongs to a sample that is enriched for strong results.

molecular target: human ether-à-go-go-related gene (hERG) potassium channel (human, UniProt Q12809); experiment: primary screen, population patch clamp on CHO cells stably expressing hERG; higher = less effect of the substance
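Further: peak tail current of the secondary pulse compared with the same well before compound.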

Sequence of human ether-à-go-go-related gene (hERG) potassium channel (Q12809 whole entry, looked up): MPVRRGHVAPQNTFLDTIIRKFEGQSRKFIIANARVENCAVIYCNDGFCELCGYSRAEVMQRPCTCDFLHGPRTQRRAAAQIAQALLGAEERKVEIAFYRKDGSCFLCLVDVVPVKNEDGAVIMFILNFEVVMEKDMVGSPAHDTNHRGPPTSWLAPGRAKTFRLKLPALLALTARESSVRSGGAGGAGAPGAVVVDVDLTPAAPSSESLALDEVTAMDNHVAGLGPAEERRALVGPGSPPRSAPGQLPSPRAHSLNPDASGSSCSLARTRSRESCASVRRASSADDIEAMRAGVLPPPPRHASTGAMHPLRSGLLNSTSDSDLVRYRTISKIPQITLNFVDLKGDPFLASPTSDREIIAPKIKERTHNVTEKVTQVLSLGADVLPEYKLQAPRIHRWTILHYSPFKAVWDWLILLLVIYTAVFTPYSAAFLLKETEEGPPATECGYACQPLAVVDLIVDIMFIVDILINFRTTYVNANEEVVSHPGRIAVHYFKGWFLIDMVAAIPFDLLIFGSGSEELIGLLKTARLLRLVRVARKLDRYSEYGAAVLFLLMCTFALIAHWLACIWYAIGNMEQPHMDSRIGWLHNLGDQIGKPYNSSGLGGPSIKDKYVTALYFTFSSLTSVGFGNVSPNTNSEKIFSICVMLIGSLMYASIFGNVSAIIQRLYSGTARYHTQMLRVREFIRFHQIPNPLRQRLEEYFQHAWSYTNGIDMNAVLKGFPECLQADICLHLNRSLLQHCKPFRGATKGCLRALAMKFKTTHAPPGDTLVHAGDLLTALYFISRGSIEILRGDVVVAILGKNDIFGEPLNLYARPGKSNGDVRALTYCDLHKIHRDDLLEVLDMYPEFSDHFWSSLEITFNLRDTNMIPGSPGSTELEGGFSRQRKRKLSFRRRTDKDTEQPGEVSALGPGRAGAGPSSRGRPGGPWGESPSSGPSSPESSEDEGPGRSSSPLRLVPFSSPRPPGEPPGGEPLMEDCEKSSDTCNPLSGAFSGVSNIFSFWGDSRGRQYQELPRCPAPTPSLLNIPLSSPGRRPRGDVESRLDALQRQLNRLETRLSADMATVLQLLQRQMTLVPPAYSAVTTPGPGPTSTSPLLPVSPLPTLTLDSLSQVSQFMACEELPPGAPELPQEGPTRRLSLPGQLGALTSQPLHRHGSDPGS

SMILES | hERG current change (%, negative = inhibition) at 10uM [%]
CCCC(c1nnnn1C(C)(C)C)N1CCN(C(=O)c2ccco2)CC1.Cl (stereo not drawn) | -12.8
Cc1ccc(C(=O)N(C)Cc2ccc(N3CCOCC3)cc2)cc1S(=O)(=O)NCc1ccccc1 | -55.6
CN1CCN(C(=O)CC2C(=O)NCCN2Cc2ccc(-c3ccccc3)cc2)CC1 (stereo not drawn) | 2.25
CCCC(c1nnnn1CCc1ccccc1)N1CCN(C(=O)c2ccco2)CC1 (stereo not drawn) | -49.3
CN(C)CCCN(C(=O)c1ccc(C(=O)c2ccccc2)cc1)c1nc2c(F)cccc2s1 | -67.3
COc1ccccc1CNC(=O)COC(=O)Cc1cccc(F)c1 | 1.78
CN(Cc1c(F)cccc1Cl)S(=O)(=O)c1cccs1 | -19.8
Nc1nc(-c2ccc(Cl)cc2)cn1N | -2.98
O=C(CSc1ccccc1F)OCC(=O)N1CCN(C(=O)c2ccco2)CC1 | -27.2
N#Cc1cn(-c2ccccc2)nc1-c1ccc2c(c1)OCCO2 | 11.8
CCOc1ccccc1CNS(=O)(=O)c1cc(-c2cc(C)no2)ccc1C | -19
NC(=O)c1sc2nc3c(cc2c1N)CCC3 | 8.92
Cc1sc2nc(CN3CCCCC3)nc(Nc3ccc4c(c3)OCCO4)c2c1C | -85.8
C=CCc1ccc(OCCCNCc2ccccc2)c(OC)c1.O=C(O)C(=O)O | -57.4
CC1CCC(C(C)C)C(OC(=O)CSc2n[nH]c(=O)[nH]c2=O)C1 (stereo not drawn) | -19.9
C/C(=N\NC(=O)CNC(=O)c1ccc2c(c1)OCCO2)c1ccco1 | 10.7
CC1CC(C)CN(C(=O)c2cc(-c3ccncc3)nc3ccccc23)C1 (stereo not drawn) | -35.5
COc1ccc(NC(=O)c2cccc(N3C(=O)C4C5C=CC(C5)C4C3=O)c2)cc1Cl (stereo not drawn) | 2.2
CC(=O)NC1=NN(C(C)=O)C(C)(CS(=O)(=O)c2ccc3ccccc3c2)S1 (stereo not drawn) | -0.325
O=C(c1ccc(Cl)cc1)C1CCCN(Cc2cccc3cccnc23)C1 (stereo not drawn) | -75.9
COc1ccc2c(C)c(CC(=O)N3C[C@H]4C[C@@H](C3)c3cccc(=O)n3C4)c(=O)oc2c1OC | -1.03
O=C(NCCC1=CCCCC1)C1CCCN(S(=O)(=O)c2ccc(F)cc2)C1 (stereo not drawn) | 19.6
Cc1ccc(-c2nn(-c3cccc(F)c3)cc2CNCc2cccnc2)o1 | -51.6

SMILES | hERG current change (%, negative = inhibition) at 10uM [%]
CN(CC(=O)Nc1ccc(F)cc1)C(=O)COC(=O)C1CCN(c2ccc(C(F)(F)F)cn2)CC1 | -65.5
Cc1ccc(-c2nnc(-c3ccccc3)c(N3CCOCC3)n2)cc1 | -30
CN(C)CCCNc1ccc(S(N)(=O)=O)cc1[N+](=O)[O-] | -13.1
COc1ccc(SC[C@H](Cc2ccccc2)N2CC[C@@H](NC(=O)OCc3ccccc3)CCC2=O)cc1 | -10.2
COc1ccc(C2Nc3ccccc3C(=O)N2NC(=O)c2ccccc2)cc1OC (stereo not drawn) | 3.24
C/C(=N\OCC(=O)Nn1c(C)nc2ccccc2c1=O)c1ccccc1 | -13.8
CCN(CCCNC(=O)Cn1ncc2c([nH]c3ccccc32)c1=O)Cc1ccccc1 | -67
COC(=O)C1=C(C)OC(N)=C(C#N)C1c1cc2cccc(C)c2nc1Cl (stereo not drawn) | -5.39
Fc1ccc(C2=CCN(C(c3cccs3)c3nnnn3CCc3ccccc3)CC2)cc1 (stereo not drawn) | -0.341
C=CCn1c(=N)n(CC(O)c2ccco2)c2ccccc21.Cl (stereo not drawn) | -23.1
Cc1cc(C)n2c(SCC(=O)NC3CCCCC3C)nnc2n1 (stereo not drawn) | 29.5
CC(C)n1cc(CN2CCC(n3nccc3NC(=O)C3CCCC3)CC2)cn1 | -1.92
CC1CCN(C(C)C(=O)Nc2ccccc2-c2ccccc2)CC1.O=C(O)C(=O)O (stereo not drawn) | -15.4
COc1ccc(CNC(=O)C/C(C)=N/NC(=O)COc2ccc(Br)cc2)cc1 | -33.3
Cn1c(=O)c2[nH]c(-c3ccccc3O)nc2n(C)c1=O | 23
Cc1cc(NC(=O)CSc2ccc3c(c2)OCCO3)no1 | -8.22
CCCCn1nc(C(=O)NC2=NCCS2)c2ccccc2c1=O | -16.3
COc1ccc(-c2n[nH]c3c2CN(C(=O)c2ccccc2)CC3)cc1 | -6.13
COc1cc(C2=NOC(C(=O)Nc3ccc4c(c3)OCO4)C2)cc(OC)c1OC (stereo not drawn) | 16.6
COC(=O)c1cc(S(=O)(=O)NCC2CCN(Cc3cccc(F)c3)CC2)cn1C | -18.5
CC(=O)NC(CC(=O)O)c1ccc(F)cc1 (stereo not drawn) | 0.22
CN(C)CCNC(=O)c1sc2nc(-c3ccccc3)cc(C(F)(F)F)c2c1N | -57.8
